Screening results: PubChem, several laboratories
An excerpt weighted towards active compounds, which were near 2.3% of everything screened.
Mcl1 Noxa PPI: disrupts binding of human Mcl-1 to Noxa peptide; AID 1022; TR-FRET Mcl-1/Noxa peptide binding, 2 h; 220,000 compounds, 1.5% hits; Q07820; inhibition, % at 21.7 µM;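 active = compounds that cut the protein-peptide binding signal by more than 50% relative to plate controls in a single-dose test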;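 note: His-tagged Mcl-1 with rhodamine Noxa BH3 peptide and terbium anti-His antibody; 0% = Mcl-1 plus Noxa peptide wells and 100% = peptide-only wells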
Target sequence (Q07820 whole entry, looked up): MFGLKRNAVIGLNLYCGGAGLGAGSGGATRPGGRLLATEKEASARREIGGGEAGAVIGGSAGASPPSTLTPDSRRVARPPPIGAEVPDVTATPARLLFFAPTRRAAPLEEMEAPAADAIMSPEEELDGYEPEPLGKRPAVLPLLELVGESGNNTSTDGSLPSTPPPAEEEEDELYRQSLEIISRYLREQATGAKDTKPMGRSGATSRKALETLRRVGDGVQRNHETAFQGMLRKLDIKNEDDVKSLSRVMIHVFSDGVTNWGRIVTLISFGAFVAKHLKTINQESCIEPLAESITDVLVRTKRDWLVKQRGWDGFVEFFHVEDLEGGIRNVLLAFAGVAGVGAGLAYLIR
Mcl-1 Bim block: human Bim-Mcl-1 interaction inhibition | Bead-based flow cytometry, Bim peptide-Mcl-1 binding | inhibition, % at 10 µM | 190,000 compounds, 0.1% hits | AID 1009; in the data active = inhibition above about 40%;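 note: 0% = no compound tracer wells and 100% = peptide blocker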
GLD-1 TGE inh: GLD-1-TGE RNA interaction inhibition (C. elegans); AID 2280; purified GLD-1 + fluorescein TGE RNA, fluorescence polarization; Q17339; inhibition, % at 5.96 µM; 320,000 compounds, 0.44% hits;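 active = percent inhibition above a per-plate cutoff, the plate mean of test compounds plus 3 SD, cut at about 30% in these data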;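 note: 0% = DMSO wells with GLD-1 and probe and 100% = wells lacking GLD-1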
Bcl-xL primary: blocks human Bcl-xL binding to Bim BH3 peptide | Q07817 | GST-Bcl-xL / FITC-Bim BH3 peptide fluorescence polarization | inhibition, % at 10.9 µM | 320,000 compounds, 0.7% hits;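 active = inhibition above the mean of all tested compounds plus 3 SD, cutoff set per campaign, cut at about 30% in these data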;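 note: 0% = DMSO wells and 100% = unlabeled Bim-BH3 peptide competitor; inhibitors lower millipolarization by displacing the labeled peptide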
Target sequence (Q07817 whole entry, looked up): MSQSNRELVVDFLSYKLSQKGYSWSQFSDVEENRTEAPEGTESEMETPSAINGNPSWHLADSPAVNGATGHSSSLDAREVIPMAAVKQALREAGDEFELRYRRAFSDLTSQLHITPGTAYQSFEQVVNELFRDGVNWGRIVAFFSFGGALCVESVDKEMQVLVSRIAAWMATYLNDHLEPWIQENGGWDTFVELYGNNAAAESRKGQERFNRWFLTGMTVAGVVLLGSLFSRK
MCL1 BIM primary: MCL1-BIM-BH3 interaction inhibition (human). 320,000 compounds, 0.68% hits. inhibition, % at 10.9 µM. Q07820. GST-MCL1 / FITC-Bim-BH3 fluorescence polarization. AID 2057;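 active = inhibition above the mean inhibition of all tested compounds plus 3 SD, set per campaign, cut at about 40% in these data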;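 note: 0% = DMSO wells and 100% = unlabeled Bim-BH3 peptide control; higher means more loss of mP so more displacement of Bim peptide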
Mcl1-Bid inh: disrupts binding of human Mcl-1 to Bid peptide; inhibition, % at 21.7 µM; 220,000 compounds, 0.97% hits; Q07820; TR-FRET Mcl-1/Bid-Dy647 peptide binding, 1536-well;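 active = compounds that cut the binding signal by more than half at the single screening dose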;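 note: His-tagged Mcl-1 with europium anti-His antibody binding Bid BH3 peptide; 0% = Mcl-1 plus peptide wells and 100% = peptide-only wells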
GLD1 RNA confirm: GLD-1 TGE RNA interaction inhibition, confirmation; shares compounds with GLD-1 TGE inh; GLD-1/FL-TGE RNA fluorescence polarization, biochemical; inhibition, % at 5.96 µM; 550 compounds, 10% hits; AID 2459;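 active = average inhibition across triplicates above the hit cutoff set in the primary screen, cut at about 32% in these data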;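 note: 0% = GLD-1 with RNA probe and DMSO and 100% = wells lacking GLD-1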
An asterisk follows results filed as active; nt = not tested or not shown.

SMILES | Mcl1 Noxa PPI | Mcl-1 Bim block | GLD-1 TGE inh | Bcl-xL primary | MCL1 BIM primary | Mcl1-Bid inh | GLD1 RNA confirm
CCc1cccc(NC(=O)CCCn2nc(CC)n3c(cc4occc43)c2=O)c1 | nt | nt | 31* | 30 | 31 | nt | -3
Cc1oc(/N=C/c2ccc3c(c2)OCO3)c(C#N)c1C | 21 | 0 | 36* | 16 | 19 | -15 | -3
Cc1cc2cc(CNC(=O)C(C)Oc3ccccc3)ccc2n1C (stereo not given) | 9 | nt | 57* | 38* | 41* | -53 | 7
COc1ccc(-n2c(-c3ccco3)nc3c(cnn3-c3ccccc3C)c2=O)cc1 | 23 | nt | 7 | -2 | 3 | -42 | nt
CCOC(=O)c1cc2c(ccn2C)n1CC(=O)N1CCN(c2cccc(C(F)(F)F)c2)CC1 | -7 | 0 | 40* | 2 | 4 | -39 | 47*
Cc1ccc(NC(=O)c2cccnc2C(=O)O)nc1 | nt | nt | 7 | 0 | -3 | nt | nt
Cn1ncc([N+](=O)[O-])c1C(=O)Nc1cccc(Cl)c1 | nt | nt | 6 | 0 | 7 | nt | nt
CCc1ccc(C2C(C#N)=C(N)C(C#N)(C#N)C3=CCC(C(C)(C)C)CC32)cc1 (stereo not given) | 0 | -1 | 41* | 41* | 28 | -9 | 5
Cc1ccc(C2C=C(c3ccccc3)Nc3ncnn32)cc1 (stereo not given) | nt | nt | 33* | 24 | 23 | nt | 1
CSc1nc2ccc(NC(=O)NC(=O)c3c(F)cccc3F)cc2s1 | -10 | nt | -6 | 0 | -5 | -13 | nt
COc1ccc(OCC(=O)OCC(=O)NCC2CCCCC2)cc1 | nt | nt | 0 | 1 | -3 | nt | nt
Nc1n[nH]c2cc(=O)n(-c3ccc(Cl)cc3)nc12 | 20 | 1 | 35* | 26 | 28 | -25 | 17
CC1(C)CC(=O)C2=C(C1)Nc1cc(Cl)ccc1S2 | 8 | nt | 35* | 34* | 20 | -33 | 5
O=[N+]([O-])c1ccc(CSc2nc3ccccc3o2)cc1 | 10 | -3 | 3 | -4 | 3 | -1 | nt
N#Cc1c(NCCCO)nc(NCc2ccccc2)c2c1CCN(Cc1ccccc1)C2 | 2 | 1 | 33* | 31* | 34 | -31 | 14
CC1CCN(C(=O)CSc2nnc(-c3cccnc3)o2)CC1 | nt | nt | -2 | -2 | -4 | nt | nt
CN1CCN(C(=S)c2ccc([N+](=O)[O-])cc2)CC1 | -10 | -6 | 79* | 3 | 2 | -12 | 0
CCOC(=O)CC1=C(C(=O)OCC)C(c2ccc(OC)cc2OC)C(C#N)=C(N)O1 (stereo not given) | -1 | -3 | 35* | 39* | 43* | -81 | 10
C/C(=N\NC(=O)c1cccc([N+](=O)[O-])c1)c1ccco1 | -19 | nt | -2 | 9 | 4 | -26 | nt
CN1CC2=Cc3ccccc3OC23Oc2ccccc2C=C3C1 | 12 | 17 | 33* | 14 | 16 | -57 | 39*
CC(C)CCN(C)C1CCN(C(=O)Nc2c(F)cccc2F)CC1 | 2 | 0 | 35* | 37* | 32 | -13 | -4
CSc1ccc(CN(C)CC(=O)NC(C)c2ccccc2)cc1 (stereo not given) | 2 | 1 | 54* | -1 | -5 | -5 | -2
CC(C)C[C@@]12C(=O)N(c3cccc(Br)c3)C(=O)N1[C@H](c1ccc(F)cc1)[C@@H]1C(=O)N(C3CCCCC3)C(=O)[C@@H]12 | nt | nt | -5 | 1 | -1 | nt | nt
O=C(Cc1cn(Cc2cccc(Cl)c2)c2ccccc12)N1CCCC1 | 17 | -2 | 54* | 3 | 4 | -5 | -5
Cc1ccccc1OC(=O)C1C(c2ccccc2)C(C(=O)O)C1c1ccccc1 (stereo not given) | 7 | -3 | 39* | -2 | -7 | 5 | 3
SMILES | Mcl1 Noxa PPI | Mcl-1 Bim block | GLD-1 TGE inh | Bcl-xL primary | MCL1 BIM primary | Mcl1-Bid inh | GLD1 RNA confirm
CNC(=O)Nc1ccccc1C(=O)Nc1ccccc1 | 2 | nt | -3 | 5 | -5 | -15 | nt
COc1ccc(NC(=O)C(c2ccc(Cl)cc2)C(C)C)cn1 (stereo not given) | nt | nt | 36* | 36* | 26 | nt | 30
COc1ccc(NC(=O)Cc2ccccc2)cn1 | 11 | 1 | 36* | 38* | 40* | -33 | 35*
Cc1onc(-c2ccccc2)c1C(=O)OCC(=O)NCc1ccc(F)cc1 | -7 | 1 | 31* | 30 | 28 | 1 | -4
C=CCN1C(c2ccccc2)=CS/C1=C(/C#N)c1nnc(N2CCOCC2)n1-c1ccccc1 | 21 | -7 | 3 | 2 | 1 | -29 | nt
COc1ccc(C2C=C(c3ccc(C)cc3)Nc3ncnn32)cc1 (stereo not given) | 9 | -3 | nt | nt | nt | -113 | nt
O=C(Nc1ccccc1)Nc1ccc(Cl)nc1Cl | nt | nt | 36* | -3 | 2 | nt | -4
O=C(NS(=O)(=O)N1CCCC1)C1=C(N2CCCC2)COC1=O | nt | nt | -7 | 3 | 8 | nt | nt
COc1ccc(/C=C(\C#N)C(=O)NCc2ccccc2)cc1O | nt | nt | 1 | 1 | -2 | nt | nt
O=[N+]([O-])c1cc([N+](=O)[O-])c(Oc2ccc(Br)cc2Br)cc1NN1CCCCC1 | nt | nt | 100* | -4 | -7 | nt | -1
Cc1ccc(/C=C/c2nc3ccccc3[nH]2)o1 | 27 | 0 | 32* | 40* | 34 | -24 | 3
O=C(CSc1nnc(Cc2cc(=O)[nH]c(=O)[nH]2)n1-c1ccc(Cl)cc1)NC1CCCC1 | 12 | -2 | 37* | 18 | 27 | -20 | 18
Cc1cccn2c(=O)c(C(=O)NCCCN3CC(C)CC(C)C3)c(O)nc12 (stereo not given) | nt | nt | -2 | 7 | 5 | nt | nt
COc1ccccc1N(C(=O)c1ccco1)C(C(=O)NC1CCCC1)c1ccncc1 (stereo not given) | nt | nt | 0 | 5 | 8 | nt | nt
COc1ccc(CCNc2nc(-c3sc(N)nc3C)cs2)cc1OC | 20 | -4 | -11 | 7 | 6 | -34 | nt
Cc1ccc(NS(=O)(=O)c2cc(-c3n[nH]c(=O)c4ccccc34)ccc2C)cc1 | 5 | -4 | 4 | 5 | 11 | 4 | nt
COc1ccc(CNC(=O)CSc2nnc3c(n2)[nH]c2ccccc23)cc1 | nt | nt | -1 | -1 | 5 | nt | nt
CC(=O)Nc1ccc2nc3ccccc3nc2c1 | -1 | nt | 48* | 59* | 50* | -35 | 34*
O=C1CCC/C(=N/NC(=O)c2ccc(CN3c4cccc5cccc(c45)S3(=O)=O)cc2)C1 | 25 | 0 | 40* | 11 | 8 | -35 | 2
Cn1c(=O)c(/C=C/c2ccccc2)nc2ccccc21 | 17 | -1 | 41* | 35* | 41* | -14 | 1
